Consider eight compounds from PubChem BioAssay (NCI).

Test systems include SR leukemia; RPMI-8226 leukemia; OVCAR-8 ovarian; OVCAR-5 ovarian; OVCAR-4 ovarian; SK-OV-3 ovarian; IGROV1 ovarian; OVCAR-3 ovarian; HS 578T breast; NCI/ADR-RES ovarian; T-47D breast; BT-549 breast; MDA-MB-435 melanoma; SW-620 colon; MCF7 breast; HCT-116 colon; HCC-2998 colon; KM12 colon.
Holding throughout (assay): NCI-60 one-dose screen, 48 h (100 = growth as untreated, 0 = no growth, -100 = all killed)
Details in all cases: 10 µM unless noted

The panel holds about 83,000 compounds, 20% with a hit somewhere; the sample as a whole holds those more often.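 Plates (96-well) were seeded with cells, treated with compound at one concentration, and incubated for 48 hours before percent growth was determined.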 Values without a mark were called inactive. Calls of active or inactive are those of the source. Rule for the calls: active = growth percent below 10; inactive = the rest.

Regarding `C=C1C(=O)O[C@H]2[C@H]1CC/C(COC(=O)NCCc1c[nH]c3ccccc13)=C\CC[C@@]1(C)O[C@@H]21`, the growth was 0.79% (active) in the assay on SR leukemia; -25.7% (active) with RPMI-8226 leukemia; 36.4% with OVCAR-8 ovarian; 56.6% in the assay on OVCAR-5 ovarian; 38.4% with OVCAR-4 ovarian; 89.1% in the assay with SK-OV-3 ovarian. The growth in the assay with IGROV1 ovarian is -16.6% (active); with OVCAR-3 ovarian, -65.6% (active); in the assay on HS 578T breast, 81%; in the assay on NCI/ADR-RES ovarian, 65.9%; with T-47D breast, -36.9% (active); with BT-549 breast it was -12.9% (active). For the same compound, the growth in the assay with MDA-MB-435 melanoma was 42%; with SW-620 colon, -33.2% (active); with MCF7 breast, 6.64% (active); with HCT-116 colon, -89.1% (active); in the assay with HCC-2998 colon, 94.7%; with KM12 colon it was 89.6%.
As for `C=C(C)[C@@H]1CC[C@]2(C(=O)O)CC[C@]3(C)[C@H](CC[C@@H]4[C@@]5(C)C/C(=C/c6ccc(OC)cc6)C(=O)C(C)(C)[C@@H]5CC[C@]43C)[C@@H]12`, the growth in the assay on SR leukemia is 30.9%; in the assay with RPMI-8226 leukemia, 15.5%; in the assay with OVCAR-8 ovarian, 23.2%; with OVCAR-5 ovarian, 49.3%; with OVCAR-4 ovarian, 26.8%; with SK-OV-3 ovarian, 25%. Further, the growth is 23.8% with IGROV1 ovarian; 16.5% in the assay with OVCAR-3 ovarian; 49.9% with HS 578T breast; 17.7% in the assay on NCI/ADR-RES ovarian; 13.3% in the assay with T-47D breast; 26.2% in the assay with BT-549 breast. Besides, the growth in the assay with MDA-MB-435 melanoma is 30.3%; with SW-620 colon, 21.9%; with MCF7 breast, 5.66% (active); with HCT-116 colon, 5.84% (active); with HCC-2998 colon it was 21.7%; in the assay with KM12 colon, 21.3%.
On to `CCCCC[C@H]1C/C=C2/C(=O)C(Cl)=C[C@@H]2C/C=C\CCCC(=O)O1`, for which the growth with SR leukemia was 2.6% (active); with RPMI-8226 leukemia, -23.5% (active); with OVCAR-8 ovarian it was -19.1% (active); in the assay on OVCAR-5 ovarian it was -64.9% (active); in the assay with OVCAR-4 ovarian it was 16.3%; with SK-OV-3 ovarian, -15.2% (active). Further, the growth in the assay with IGROV1 ovarian is -61% (active); in the assay with OVCAR-3 ovarian, -89.5% (active); with HS 578T breast, 29.7%; in the assay on NCI/ADR-RES ovarian, 12.1%; in the assay with T-47D breast, -33.7% (active); with BT-549 breast it was -77.3% (active). The growth was -48.2% (active) in the assay on MDA-MB-435 melanoma; -48.8% (active) with SW-620 colon; 0.987% (active) in the assay with MCF7 breast; -86.9% (active) in the assay with HCT-116 colon; -68.7% (active) in the assay on HCC-2998 colon; -33.9% (active) in the assay with KM12 colon.
As for `COc1ccc(/C=C2\N=C(c3ccccc3)N(c3cc(OC)c(OC)cc3C(=O)N3N=C(C)CC3=O)C2=O)cc1`, the growth in the assay on SR leukemia was 92.1%; in the assay on RPMI-8226 leukemia, 47.7%; in the assay with OVCAR-8 ovarian, 89.4%; in the assay on OVCAR-5 ovarian it was 103%; with OVCAR-4 ovarian, 101%; with SK-OV-3 ovarian, 99.3%. Also, the growth in the assay on IGROV1 ovarian is 99.8%; in the assay with OVCAR-3 ovarian, 105%; with HS 578T breast, 91.7%; in the assay with NCI/ADR-RES ovarian, 78.6%; in the assay on T-47D breast, 71.2%; with BT-549 breast, 90.1%. Besides, the growth is 93.4% with MDA-MB-435 melanoma; 108% with SW-620 colon; 89.7% in the assay with MCF7 breast; 89.6% with HCT-116 colon; 113% in the assay with HCC-2998 colon; 91.1% in the assay on KM12 colon.
For `CCN1CCN(C(=O)[C@]23CC[C@@H](C)[C@H](C)[C@H]2C2=CC[C@@H]4[C@@]5(C)C/C(=C/c6cccc(OC)c6OC)C(=O)C(C)(C)[C@@H]5CC[C@@]4(C)[C@]2(C)CC3)CC1`, the growth is 5.2% (active) with SR leukemia; 15.4% in the assay with RPMI-8226 leukemia; 50.3% in the assay with OVCAR-8 ovarian; 67.8% with OVCAR-5 ovarian; 24.5% in the assay with OVCAR-4 ovarian; 68.6% with SK-OV-3 ovarian. Besides, the growth in the assay on IGROV1 ovarian was 60.7%; with OVCAR-3 ovarian it was 31.2%; with HS 578T breast it was 67.6%; with NCI/ADR-RES ovarian, 35.3%; in the assay on T-47D breast, 18.2%; in the assay on BT-549 breast, 55%. Further, the growth in the assay on MDA-MB-435 melanoma is 43.4%; in the assay on SW-620 colon it was 33.3%; in the assay with MCF7 breast, 12.2%; in the assay on HCT-116 colon, 17.9%; in the assay on HCC-2998 colon it was 44.6%; with KM12 colon, 32.7%.
As to `Cc1ccc(C)c2c1CCC2C(C)C` (centres undefined), the growth with SR leukemia was 89.3%; in the assay with RPMI-8226 leukemia it was 96.7%; in the assay on OVCAR-8 ovarian it was 100%; in the assay on OVCAR-5 ovarian, 98.3%; with OVCAR-4 ovarian, 100%; in the assay on SK-OV-3 ovarian, 92.9%. Moreover, the growth was 103% with IGROV1 ovarian; 104% in the assay with OVCAR-3 ovarian; 100% in the assay on HS 578T breast; 105% in the assay on NCI/ADR-RES ovarian; 91.2% in the assay on T-47D breast; 100% in the assay with BT-549 breast. Besides, the growth is 108% in the assay on MDA-MB-435 melanoma; 106% with SW-620 colon; 107% in the assay on MCF7 breast; 96% with HCT-116 colon; 101% with HCC-2998 colon; 101% with KM12 colon.
In the case of `CN(C)CCCC1(c2ccc(F)cc2)OCc2cc(-c3ccc(C(F)(F)F)nc3)ccc21` (centres undefined), the growth with SR leukemia was 11.9%; in the assay with RPMI-8226 leukemia, 69.2%; in the assay with OVCAR-8 ovarian, 83.6%; with OVCAR-5 ovarian, 85.5%; in the assay with OVCAR-4 ovarian, 66.4%; in the assay with SK-OV-3 ovarian, 80.3%. The growth is 66.5% in the assay on IGROV1 ovarian; 84.6% in the assay with OVCAR-3 ovarian; 61.9% in the assay with HS 578T breast; 84.1% in the assay on NCI/ADR-RES ovarian; 66.5% in the assay on T-47D breast; 94.7% in the assay on BT-549 breast. Besides, the growth is 67.9% in the assay on MDA-MB-435 melanoma; 83.5% with SW-620 colon; 56.7% with MCF7 breast; 58.4% in the assay with HCT-116 colon; 31.8% in the assay with HCC-2998 colon; 80.2% in the assay on KM12 colon.
For the compound `C=C(C)[C@@H]1CC[C@]2(C(=O)N3CCN(CC)CC3)CC[C@]3(C)[C@H](CC[C@@H]4[C@@](C)(CCC(=O)N5CCN(CC)CC5)[C@H](C(=C)C)CC[C@]43C)[C@@H]12`, the growth with SR leukemia is 5.68% (active); in the assay with RPMI-8226 leukemia it was 22.3%; in the assay on OVCAR-8 ovarian, 78.3%; with OVCAR-5 ovarian, 72.3%; in the assay with OVCAR-4 ovarian it was 77.4%; with SK-OV-3 ovarian, 95.5%. The growth is 73.6% in the assay on IGROV1 ovarian; 60.5% in the assay on OVCAR-3 ovarian; 80.8% with HS 578T breast; 67.6% in the assay with NCI/ADR-RES ovarian; 59.7% in the assay with T-47D breast; 78.7% in the assay with BT-549 breast. Further, the growth in the assay on MDA-MB-435 melanoma is 70.2%; in the assay with SW-620 colon, 49.9%; in the assay on MCF7 breast, 46.5%; in the assay with HCT-116 colon, 24.9%; in the assay with HCC-2998 colon it was 75.7%; in the assay with KM12 colon it was 54.2%.
